Several values for one entry are separate records, joined by “and”; a condition that tells them apart may be missing. Equal values may be shown once. In all, about 5,500 compounds went through this assay and about 2,000 (36%) were called active. Inconclusive results (about 18%) are left out. No stated cut-off is given here; in the data, active means normalized growth mostly below about 0.91 (no sharp cut-off); inconclusive means no clear call, values can overlap the other calls; inactive means mostly above about 0.92. This is one part of the list.
Assay: chemical genetic growth profiling, strain panel (AID 1159580);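 further: tested at 20 µM; growth read once vehicle control cultures reached saturation at 30 °C; 1 = growth at the plate median or of vehicle wells; lower values mean less growth of the strain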
Settings: S. cerevisiae deletion strains, growth OD

Measured: normalized growth

O=c1c(O)cccc2cc(O)c(O)c(O)c12
inactive: locus YBR021W, strain FUR4, hits give low values 0.921 | locus YDL005C, strain med2, hits give low values 0.978 | locus YDL040C, strain nat1, hits give low values 0.946 | locus YDR001C, strain nth1, hits give low values 0.925 | locus YER110C, hits give low values 1.02 | locus YGL227W, strain vid30, hits give low values 0.954 | locus YGL240W, strain doc1, hits give low values 0.968 | locus YHR094C, strain hxt1, hits give low values 0.98 | locus YJL168C, strain set2, hits give low values 0.966 | locus YKR091W, strain srl3, hits give low values 0.939 | locus YLR102C, strain apc9, hits give low values 1.02 | locus YMR078C, strain ctf18, hits give low values 0.971 | locus YMR125W, strain sto1, hits give low values 0.955 | locus YNL298W, strain CLA4, hits give low values 0.969 | locus YNL307C, strain MCK1, hits give low values 0.959 | locus YOL012C, strain htz1 0.272 | locus YOR136W, strain idh2, hits give low values 0.925 | locus YOR316C, strain cot1, hits give low values 1 | locus YPR119W, strain clb2, hits give low values 1.01
active: locus YAL021C, strain ccr4, hits give low values 0.082 | locus YAL026C, strain drs2, hits give low values 0.425 | locus YAL030W, strain snc1, hits give low values 0.884 | locus YBL061C, strain skt5, hits give low values 0.798 | locus YBR009C, strain hhf1, hits give low values 0.76 | locus YBR023C, strain chs3, hits give low values 0.668 | locus YBR171W, strain sec66, hits give low values 0.881 | locus YBR229C, strain ROT2, hits give low values 0.844 | locus YBR231C, strain swc5, hits give low values 0.623 | locus YBR279W, strain paf1, hits give low values 0.856 | locus YCL011C, strain gbp2, hits give low values 0.859 | locus YCL016C, strain dcc1, hits give low values 0.858 | locus YCL029C, strain bik1, hits give low values 0.443 | locus YCL061C, strain MRC1, hits give low values 0.833 | locus YCL069W, strain vba3, hits give low values 0.858 | locus YCR088W, strain abp1, hits give low values 0.875 | locus YDL035C, strain GPR1, hits give low values 0.678 | locus YDL074C, strain BRE1, hits give low values 0.497 | locus YDL101C, strain DUN1, hits give low values 0.457 | locus YDL185W, strain tfp1, hits give low values 0.501 | locus YDL192W, strain arf1, hits give low values 0.742 | locus YDR069C, strain doa4, hits give low values 0.166 | locus YDR101C, strain arx1, hits give low values 0.479 | locus YDR137W, strain rgp1, hits give low values 0.126 | locus YDR159W, strain sac3, hits give low values 0.149 | locus YDR162C, strain NBP2, hits give low values 0.515 | locus YDR195W, strain ref2 0.692 | locus YDR297W, strain sur2, hits give low values 0.877 | locus YDR318W, strain mcm21, hits give low values 0.885 | locus YDR334W, strain swr1, hits give low values 0.515 | locus YDR335W, strain msn5, hits give low values 0.18 | locus YDR388W, hits give low values 0.855 | locus YDR392W, strain spt3, hits give low values 0.738 | locus YDR502C, strain sam2, hits give low values 0.569 | locus YEL003W, strain gim4, hits give low values 0.671 | locus YEL037C, strain rad23, hits give low values 0.716 | locus YEL061C, strain CIN8 (second series), hits give low values 0.878 | locus YER015W, strain faa2, hits give low values 0.593 | locus YER016W, strain bim1, hits give low values 0.904 | locus YER111C, strain swi4, hits give low values 0.22 | locus YER155C, strain BEM2 (second series), hits give low values 0.489 | locus YER155C, strain BEM2, hits give low values 0.664 | locus YER167W, strain BCK2, hits give low values 0.865 | locus YFR010W, strain ubp6, hits give low values 0.509 | locus YGL078C, strain dbp3, hits give low values 0.841 | locus YGL086W, strain mad1, hits give low values 0.758 | locus YGL167C, strain pmr1, hits give low values 0.757 | locus YGL173C, strain kem1, hits give low values 0.497 | locus YGL248W, strain PDE1, hits give low values 0.775 | locus YGL253W, strain hxk2, hits give low values 0.71 | locus YGR135W, strain pre9, hits give low values 0.822 | locus YGR252W, strain gcn5, hits give low values 0.716 | locus YHR013C, strain ard1, hits give low values 0.577 | locus YHR027C, strain rpn1, hits give low values 0.554 | locus YHR030C, strain SLT2, hits give low values 0.898 and 0.73 | locus YHR079C, strain IRE1 (second series), hits give low values 0.182 | locus YHR079C, strain IRE1, hits give low values 0.654 | locus YHR129C, strain ARP1, hits give low values 0.693 | locus YHR142W, strain chs7, hits give low values 0.536 | locus YHR200W, strain rpn10, hits give low values 0.817 | locus YIL066C, strain RNR3, hits give low values 0.768 | locus YIL073C, strain SPO22, hits give low values 0.508 | locus YIL125W, strain kgd1, hits give low values 0.783 | locus YIR030C, strain dcg1, hits give low values 0.812 | locus YJL092W, strain hpr5, hits give low values 0.9 | locus YJL095W, strain BCK1 (second series), hits give low values 0.754 | locus YJL095W, strain BCK1, hits give low values 0.105 and 0.759 | locus YJL115W, strain asf1, hits give low values 0.894 | locus YJL129C, strain trk1, hits give low values 0.547 | locus YJL134W, strain LCB3, hits give low values 0.872 | locus YJL154C, strain vps35, hits give low values 0.816 | locus YJL164C, strain tpk1, hits give low values 0.714 | locus YJL166W, strain qcr8, hits give low values 0.802 | locus YJL187C, strain SWE1 (second series), hits give low values 0.22 | locus YJL187C, strain SWE1, hits give low values 0.813 | locus YJR066W, strain TOR1, hits give low values 0.684 | locus YJR075W, strain HOC1, hits give low values 0.82 | locus YKL009W, strain mrt4, hits give low values 0.345 | locus YKL068W, hits give low values 0.928 | locus YKL085W, strain MDH1 (second series), hits give low values 0.818 | locus YKL085W, strain MDH1, hits give low values 0.818 | locus YKL160W, strain elf1, hits give low values 0.853 | locus YKR001C, strain vps1, hits give low values 0.818 | locus YKR026C, strain gcn3, hits give low values 0.915 | locus YLL001W, strain dnm1, hits give low values 0.699 | locus YLL026W, hits give low values 0.841 | locus YLL041C, strain sdh2, hits give low values 0.902 | locus YLR027C, strain aat2, hits give low values 0.815 | locus YLR039C, strain RIC1, hits give low values 0.481 | locus YLR058C, strain SHM2, hits give low values 0.22 | locus YLR113W, strain HOG1, hits give low values 0.51 | locus YLR221C, strain rsa3, hits give low values 0.78 | locus YLR258W, strain gsy2, hits give low values 0.83 | locus YLR262C, strain YPT6 (second series), hits give low values 0.485 | locus YLR268W, strain sec22, hits give low values 0.515 | locus YLR320W, strain mms22, hits give low values 0.595 | locus YLR330W, strain CHS5, hits give low values 0.852 | locus YLR342W, strain FKS1 (second series), hits give low values 0.564 | locus YLR342W, strain FKS1, hits give low values 0.764 | locus YLR357W, strain rsc2, hits give low values 0.632 | locus YLR370C, strain arc18, hits give low values 0.656 | locus YLR371W, strain rom2, hits give low values 0.746 | locus YLR384C, strain iki3, hits give low values 0.799 | locus YLR418C, strain cdc73, hits give low values 0.458 | locus YML016C, strain PPZ1, hits give low values 0.583 | locus YML032C, strain rad52, hits give low values 0.522 | locus YML120C, strain ndi1, hits give low values 0.0997 | locus YML124C, strain tub3, hits give low values 0.839 | locus YMR058W, strain fet3, hits give low values 0.179 | locus YMR129W, hits give low values 0.919 | locus YMR205C, strain PFK2, hits give low values 0.511 | locus YMR223W, strain ubp8, hits give low values 0.838 | locus YMR231W, strain pep5, hits give low values 0.183 | locus YMR307W, strain GAS1, hits give low values 0.586 | locus YNL067W, strain RPL9B, hits give low values 0.699 | locus YNL071W, strain lat1, hits give low values 0.833 | locus YNL153C, strain GIM3, hits give low values 0.511 | locus YNL183C, strain NPR1, hits give low values 0.66 | locus YNL209W, strain ssb2, hits give low values 0.398 | locus YNL233W, strain BNI4, hits give low values 0.741 | locus YNL248C, strain rpa49, hits give low values 0.811 | locus YNL250W, strain rad50, hits give low values 0.76 | locus YNL271C, strain bni1, hits give low values 0.841 | locus YNL322C, strain KRE1 (second series), hits give low values 0.237 | locus YNR049C, strain mso1, hits give low values 0.898 | locus YNR052C, strain pop2, hits give low values 0.185 | locus YOL006C, strain TOP1, hits give low values 0.423 | locus YOL147C, strain pex11, hits give low values 0.689 | locus YOR001W, strain rrp6, hits give low values 0.686 | locus YOR061W, strain CKA2, hits give low values 0.734 | locus YOR069W, strain VPS5, hits give low values 0.775 | locus YOR070C, strain gyp1, hits give low values 0.901 | locus YOR080W, strain dia2, hits give low values 0.553 | locus YOR083W, strain WHI5, hits give low values 0.737 | locus YOR106W, strain vam3, hits give low values 0.367 | locus YOR144C, strain elg1, hits give low values 0.545 | locus YOR184W, strain ser1, hits give low values 0.636 | locus YOR231W, strain MKK1, hits give low values 0.665 | locus YOR265W, strain rbl2, hits give low values 0.871 | locus YOR270C, strain vph1, hits give low values 0.16 | locus YOR290C, strain snf2, hits give low values 0.105 | locus YPL051W, strain arl3, hits give low values 0.525 | locus YPL078C, strain atp4, hits give low values 0.284 | locus YPL106C, strain sse1, hits give low values 0.747 | locus YPL240C, strain hsp82, hits give low values 0.864 | locus YPL241C, strain CIN2, hits give low values 0.841 | locus YPL256C, strain CLN2, hits give low values 0.601 | locus YPR141C, strain kar3, hits give low values 0.607 | locus YPR163C, strain tif3, hits give low values 0.884 | locus YPR167C, strain met16, hits give low values 0.871 | strain wtn01, hits give low values 0.761

Reference: PubChem BioAssay AID1159580 (chemical genetic matrix, 2015)
